Rows were chosen to be rich in hits. Some 3.5% of all compounds tested hit in one or more screens of this group.
mHTT-CaM PPI inh: inhibitors of human mutant huntingtin-calmodulin interaction | AID 1671202 | inhibition, % at 15 µM | hit rate 3.6% among 190,000 | P42858 | AlphaScreen His-mHTT/GST-CaM binding, luminescence;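 also: 0% = both proteins with DMSO and 100% = one protein alone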
Pf apPOL inh: Pf-apPOL DNA polymerase inhibition | Recombinant Pf-apPOL, molecular beacon fluorescence, 1.5 h | inhibition, % at 10 µM | hit rate 0.25% among 210,000
* hit, by the source's call. Rule as the data show it: active = inhibition above about 50%; inactive = the rest.

Cc1ccccc1OCC(=O)Nc1ccc(-c2nc3ncccc3o2)cc1 was read as mHTT-CaM PPI inh 2 and Pf apPOL inh -7.
CC(C)(C)c1cc(C(c2ccccc2O)N2CCOCC2)cc(C(C)(C)C)c1O (stereo unspecified) was read as mHTT-CaM PPI inh 52* and Pf apPOL inh 12.
`Cc1noc(C)c1C1CCCN1Cc1cc(F)ccc1F` (stereo unspecified) gave mHTT-CaM PPI inh -43 and Pf apPOL inh 1.
CC1C(=O)N2CCCc3cc(NC(=O)C(=O)NCc4ccc5c(c4)OCO5)cc1c32 (stereo unspecified) was read as mHTT-CaM PPI inh 25 and Pf apPOL inh 4.
`COc1ccc(C(=O)Nc2ccc(Br)cc2F)cc1Cl` gave mHTT-CaM PPI inh -5 and Pf apPOL inh -2.
For COc1ccc(C2=NC(c3ccc(OC)c(OC)c3)NC(c3ccccc3O)C2)cc1 (stereo unspecified) the results were mHTT-CaM PPI inh 53* and Pf apPOL inh -5.
`Cc1ccc(O)c(C=Nc2ccc(Br)c3cccnc23)c1` gave mHTT-CaM PPI inh 101* and Pf apPOL inh -4.
For Cc1onc(-c2ccccc2Cl)c1C(=O)NC1Cc2ccccc2C1 the results were Pf apPOL inh -5.
Screening O=C(Nc1nc2c(s1)CN(S(=O)(=O)Cc1cccc(F)c1)CC2)c1cccs1 returned mHTT-CaM PPI inh -6 and Pf apPOL inh -3.
CSc1ccccc1C(=O)N1CCN(c2c(C)nn(C3CCS(=O)(=O)C3)c2C)CC1 (stereo unspecified) was read as mHTT-CaM PPI inh -2 and Pf apPOL inh -1.
`CC(C)Cn1cc2c3c(cccc31)CN(C(=O)c1ccncc1)CC2` gave mHTT-CaM PPI inh 55* and Pf apPOL inh -1.
O=C(Cc1ccc(Br)cc1)Nc1ccc(S(=O)(=O)Nc2nccs2)cc1 was read as mHTT-CaM PPI inh 12 and Pf apPOL inh -5.
Cc1cc(C)cc(S(=O)(=O)N2CCCC(C)(C(=O)NCc3ccccc3)C2)c1 (stereo unspecified) was read as mHTT-CaM PPI inh 41 and Pf apPOL inh -7.
`COc1ccc(NC(=O)C2CC(c3ccc(OC)c(OC)c3)=NO2)cc1OC` (stereo unspecified) gave mHTT-CaM PPI inh 30 and Pf apPOL inh -4.
For CCCN1CCN(C(=O)C2CCCN(c3ncccc3-c3noc(CC)n3)C2)CC1 (stereo unspecified) the results were mHTT-CaM PPI inh 8 and Pf apPOL inh 0.
`Cc1cccc(C(=O)N2CCCC(C(=O)Nc3ccccc3)C2)c1` (stereo unspecified) gave mHTT-CaM PPI inh 33 and Pf apPOL inh 11.
Screening Cc1ccc(CC(=O)N2CCCC(COc3cccc(C(=O)NC4CC4)c3)C2)cc1 (stereo unspecified) returned mHTT-CaM PPI inh 5 and Pf apPOL inh -3.
CCCOc1ccnc2c1c(=O)n(Cc1ccccn1)c(=O)n2C was read as mHTT-CaM PPI inh -16 and Pf apPOL inh 2.
For COc1ccc(CNc2ccc(C(=O)N3CC4CC(C3)c3cccc(=O)n3C4)cc2[N+](=O)[O-])cc1 (stereo unspecified) the results were mHTT-CaM PPI inh 12 and Pf apPOL inh -6.
Screening Fc1ccc(C2Nc3ccc(Br)cc3C3C=CCC32)cc1 (stereo unspecified) returned mHTT-CaM PPI inh 15 and Pf apPOL inh -1.
COCc1ccc(-c2c(-c3ccccc3OC)sc3ccccc23)cc1 was read as mHTT-CaM PPI inh -38 and Pf apPOL inh -3.
Screening CCOC(=O)c1cnc2nc(C)ccc2c1Nc1ccc(F)c(Cl)c1 returned mHTT-CaM PPI inh 68* and Pf apPOL inh -10.
Screening Cc1ccc(S(=O)(=O)N(/C=C2\Sc3ccccc3C2=O)c2ccc([N+](=O)[O-])cc2)cc1 returned mHTT-CaM PPI inh 60* and Pf apPOL inh -2.
`Cc1cc2nn(CC3CCCO3)c(=O)n2c(C)n1` (stereo unspecified) gave mHTT-CaM PPI inh -4 and Pf apPOL inh -2.
Screening COc1ccccc1OCC(=O)Nc1ccc(Nc2ccccc2)cc1 returned mHTT-CaM PPI inh 61* and Pf apPOL inh -2.
COc1ccccc1NC(=O)c1c(NCc2ccncc2)sc2c1CCC(C)C2 (stereo unspecified) was read as mHTT-CaM PPI inh 100* and Pf apPOL inh -18.
For COc1cccc(N2C(=O)NC3CC2(C)Oc2ccccc23)c1 (stereo unspecified) the results were mHTT-CaM PPI inh 88* and Pf apPOL inh -4.
For CCC(CC)C(=O)N1CCCC(c2ccnc(-c3ccc(C)cc3)n2)C1 (stereo unspecified) the results were mHTT-CaM PPI inh 8 and Pf apPOL inh -4.
Screening COCCNC(=O)c1oc(=O)c2ccccc2c1-c1ccccc1 returned mHTT-CaM PPI inh -11 and Pf apPOL inh 5.
Screening CCN1C(=O)c2cccnc2Sc2cc(NC(=O)c3ccc(C)cc3)ccc21 returned mHTT-CaM PPI inh 19 and Pf apPOL inh -2.
For COc1ccccc1-c1cnn2c(C)cc(C)nc12 the results were mHTT-CaM PPI inh -15 and Pf apPOL inh -2.
`COc1ccc(-c2csc(Nc3ccc(C)c(Cl)c3)n2)cc1F` gave mHTT-CaM PPI inh 88* and Pf apPOL inh -1.
For N#Cc1ccc(Oc2ccc(N)cc2)cc1 the results were mHTT-CaM PPI inh 0 and Pf apPOL inh -4.
`CC1(C)CC(=O)C2=C(C1)OC(N)=C(C#N)C2c1cn(-c2ccccc2)nc1-c1ccc(Cl)cc1` (stereo unspecified) gave mHTT-CaM PPI inh 100* and Pf apPOL inh 1.
Screening COc1ccccc1C(=O)N1CCc2c(c(-c3nnc(-c4ccccc4F)o3)nn2C)C1 returned mHTT-CaM PPI inh -6 and Pf apPOL inh -4.
COc1cc(C=Nc2ccc(Nc3ccccc3)cc2)ccc1O was read as mHTT-CaM PPI inh 92* and Pf apPOL inh -4.
`O=C(Nc1nc(-c2nc3ccccc3s2)cs1)c1ccc([N+](=O)[O-])s1` gave mHTT-CaM PPI inh -19 and Pf apPOL inh 4.
For COCCCNC(=O)C1(C)CCC(=O)N1c1ccccc1C (stereo unspecified) the results were mHTT-CaM PPI inh -11 and Pf apPOL inh -4.
For Cc1cc(/C=N/NC(N)=S)c(C)n1-c1sc2c(c1C#N)CCCC2 the results were mHTT-CaM PPI inh active.
Screening OCc1nc2ccccc2n1CC(O)COc1ccc(Br)cc1 (stereo unspecified) returned mHTT-CaM PPI inh 73* and Pf apPOL inh 2.
For Cc1ccc2c(c1)N(C(C)C(=O)NCc1cccnc1)C(=O)CO2 (stereo unspecified) the results were mHTT-CaM PPI inh -6 and Pf apPOL inh -5.
`Cc1sc(NC(=O)c2ccco2)c(C(c2cccnc2)N2CCN(c3ccccn3)CC2)c1C` (stereo unspecified) gave mHTT-CaM PPI inh 100* and Pf apPOL inh -6.
`COc1ccccc1N1CCN(C(=O)COc2ccc(Br)cc2C)CC1` gave mHTT-CaM PPI inh 23 and Pf apPOL inh -4.
Cc1cc(C)c2nc(C)cc(Nc3ccc(C(=O)O)cc3)c2c1 was read as mHTT-CaM PPI inh 3 and Pf apPOL inh -14.
For Nc1ncnc(Sc2nc3ccccc3o2)c1[N+](=O)[O-] the results were mHTT-CaM PPI inh 75* and Pf apPOL inh 2.
Screening CN(C)c1ccc(-c2nc3n(n2)C(c2ccccc2)C2=C(CCCC2=O)N3)cc1 (stereo unspecified) returned mHTT-CaM PPI inh 5 and Pf apPOL inh -6.
Screening Clc1ccc(-c2csc(Nc3ccc4c(c3)OCO4)n2)cc1 returned mHTT-CaM PPI inh -5 and Pf apPOL inh -7.
COC(=O)c1ccc(C(=O)NCC(O)C2CCCCC2)cc1 (stereo unspecified) was read as mHTT-CaM PPI inh -2 and Pf apPOL inh -6.
Screening CC1=C(C(=O)Nc2ccc(C)c(Cl)c2)C2(CCC(C)CC2)OC1=O (stereo unspecified) returned mHTT-CaM PPI inh 42 and Pf apPOL inh 4.
Screening Cc1noc(C)c1C1CCCN1Cc1cn[nH]c1-c1cccc(Br)c1 (stereo unspecified) returned mHTT-CaM PPI inh 11 and Pf apPOL inh 2.
